Assay outcomes: PubChem, National Center for Advancing Translational Sciences (NCATS)
TrxR1 substrate – qHTS Assay for Substrates of Mammalian Selenoprotein Thioredoxin Reductase 1 (TrxR1): qHTS | Thioredoxin reductase 1, cytoplasmic (Rattus norvegicus), O89049 | purified TrxR1 substrate turnover, NADPH consumption readout | Potency, µM (highest dose often 114 µM), for inactives: at the top dose activity change, negative = substrate turnover | 390,000 tested, 0.01% active; further: potency means the concentration at half of the fitted maximal effect; on the % scale 0 is the no-effect control and ±100 the full control effect; nearly all actives have a fitted effect of over 50% in size
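Rat TrxR1, dispensed at 90 nM, was prereduced with 400 uM NADPH (final) for 5 min at ~22 deg C, then incubated with compound 15 min before 400 uM selenite. A first-read NADPH fluorescence drop versus no-compound background flagged substrates.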
Giardia killer – Small Molecules that selectively kill Giardia lamblia: qHTS; Giardia lamblia trophozoite viability; activity change, % at 7.66 µM, hits read low; 340,000 tested, 0.15% active; AID 540267, 2011; in the data active means activity change below about -80%; inconclusive means between about -30% and that limit;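 further: parasites exposed to compound for two days anaerobically before the ATP read; on the % scale 0 is the no-effect control and ±100 the full control effect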
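Anaerobic 48 hrs incubation at 37 deg C of 100 trophozoites/well with test compounds; ATPLite 1-Step luminescence, 15-30 min RT, reports cellular ATP as viability.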
BRCA1 expr up – qHTS Assay to Identify Small Molecule Activators of BRCA1 Expression; 380,000 tested, 1.1% active; MCF7-BRCA1-FFLuc reporter, luminescence, 48 h; response scale: scaled: vehicle 0%, 10 µM genistein 100%; Potency, µM (titrated, usually from 46.1 µM), for inactives: top-dose activation, hits mostly activators; further: potency means the concentration at half of the fitted maximal effect; nearly all actives have a fitted effect of over 80% in size
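MCF7 cells carrying a BRCA1-firefly luciferase reporter (2000 cells/well, phenol-red free MEM) were attached for 2 h at 37 °C, then given compounds for 48 h. Luminescence was read 15 min after luciferase reagent; activity normalized to genistein (10 microM) and DMSO.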
TrxR1 inh – qHTS Assay for Inhibitors of Mammalian Selenoprotein Thioredoxin Reductase 1 (TrxR1): qHTS | recombinant rTrxR1, NADPH fluorescence consumption, selenite substrate | 390,000 tested, 1% active | AID 588453, 2011 | Potency, µM (top dose mostly 114 µM), for the others: top-dose activity change, negative = inhibition, hits mostly inhibitors; further: potency means the concentration at half of the fitted maximal effect; on the % scale 0 is the no-effect control and ±100 the full control effect; nearly all actives have a fitted effect of over 65% in size
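Rat TrxR1 (90 nM in the dispensed reagent) was pre-reduced with 400 uM NADPH for 5 min at room temperature, then incubated with compound for 15 min. After 400 uM selenite was added, NADPH fluorescence (Ex 340/Em 450 nm) was followed for 8 min.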
IL2 activator – qHTS of IL-2 Activators; IL-2 activation reporter assay, cell-based qHTS; stimulated with anti-CD3/CD4/CD28 beads; in transgenic mouse T cells; activation, % (series mostly up to about 46 µM); 360,000 tested, 0.065% active; in the data active means activation above about 50%; inconclusive means mostly about 30% to 49%; further: 0% is about no effect
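First, unstimulated transgenic mouse T cells were exposed to compound for 60 min. Next, anti-CD3/anti-CD4-coated beads with anti-CD28 were added. Finally, after 18 h at 37 degrees C, EGFP and DsRed were imaged.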
mIDH1 inhibitor – qHTS for Inhibitors of mutant isocitrate dehydrogenase 1 (IDH1): qHTS; Potency, µM (highest dose often 76.6 µM), without a hit: at the top dose activity change, negative = inhibition, most hits filed as inhibitors; 390,000 tested, 0.093% active; AID 602179, 2012; Isocitrate dehydrogenase [NADP] cytoplasmic (Homo sapiens), O75874; IDH1-R132H enzyme, NADPH consumption, diaphorase/resazurin fluorescence; further: potency means the concentration at half of the fitted maximal effect; on the % scale 0 is the no-effect control and ±100 the full control effect; nearly all actives have a fitted effect of over 65% in size
Target sequence (O75874 whole entry R132H, stated change not applied): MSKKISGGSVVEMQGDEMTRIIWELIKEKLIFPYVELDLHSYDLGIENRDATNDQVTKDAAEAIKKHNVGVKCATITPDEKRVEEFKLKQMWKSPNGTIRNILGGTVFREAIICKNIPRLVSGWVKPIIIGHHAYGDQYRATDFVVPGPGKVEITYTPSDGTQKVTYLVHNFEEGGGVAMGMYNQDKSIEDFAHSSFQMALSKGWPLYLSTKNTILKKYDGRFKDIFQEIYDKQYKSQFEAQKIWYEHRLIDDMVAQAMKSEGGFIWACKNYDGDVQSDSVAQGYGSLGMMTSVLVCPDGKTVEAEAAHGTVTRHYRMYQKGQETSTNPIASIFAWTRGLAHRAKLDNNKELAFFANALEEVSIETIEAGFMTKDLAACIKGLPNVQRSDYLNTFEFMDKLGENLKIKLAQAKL
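IDH1-R132H (0.5 ug/mL) preincubated 30 min with compound, then NADPH (0.016 mM) and alpha-KG (2 mM) added; 80 min at RT, pH 7.5. Remaining NADPH coupled via diaphorase/resazurin to fluorescence (540/590 nm); concentration-response curves normalized to no-enzyme control.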
Active calls of the source: *; ? = inconclusive; nt = no result shown; ! = repeats disagree; [ ] = remark or other dose. Sampled rows, rich in hits. Any-hit rate of the full collection: about 2.2%. Unless noted, the call rests on the fitted dose curve; in most records, active means well fitted curve in the direction sought with a large enough effect; inconclusive means small, poorly fitted or top-dose-only effect, or another doubt; inactive means no such curve, though single readings can be large; an effect the other way counts as inactive or inconclusive.

SMILES	TrxR1 substrate	Giardia killer	BRCA1 expr up	TrxR1 inh	IL2 activator	mIDH1 inhibitor
Cc1nn(C(C)C(=O)Nc2ccccc2C(F)(F)F)c(=O)c2c1sc1ccccc12 (stereo not given)	19.6%	nt	nt	15.1%	nt	-1.0%
COc1ccc(-c2nnn(Cc3ccccc3)n2)cc1	-8.7%[57.1 µM]	1.8	10µM*	12.9%	-0.4	0.7%
CC(=O)/C=C/c1ccc2c(c1)S(=O)(=O)N(C1CCCC1)[C@H]2CC(C)=O	-4.5%	nt	nt	-5.7%	nt	nt
CCOC(=O)c1ccc(NC(=O)c2ccccc2)cc1	-6.8%	-0.1	2.82µM*	-13.5%	0.4	8.6%
COc1ccc(-c2nc3ccc(NC(C)=O)cc3c(=O)n2Cc2ccccc2)cc1COc1ccc(NC(C)=O)cc1	4.4%	-8.1	15.2%	20µM*	nt	nt
O=C(O)c1ccccc1C(=O)OCCc1cc2ccccc2c(=O)o1	-7.4%	26.0	23.2%	10.9%[57.1 µM]	-1.1	0.0%
Cc1ccnc(NC(c2cccnc2)c2ccc3cccnc3c2O)c1 (stereo not given)	5.5%	3.0	-81.6%	3.55µM*	-0.8	-2.0%
COc1ccc(N2C(=O)CSC23C(=O)N(Cc2ccc(C)cc2)c2ccccc23)cc1Cl (stereo not given)	2.9%	nt	-38.1%	33.6%	nt	-1.8%
COc1ccc(NC(=O)Nc2cccc(C)n2)c(OC)c1	-0.9%	-16.2	88.6%	7.3%	-2.1	0.0%
O=C(Nc1ccc([N+](=O)[O-])cc1)Nc1ccon1	-7.9%	17.6	-29.8%	1.5%	-5.3	0.0%
O=C(Cc1cccs1)NCc1ccc(Cl)cc1Cl	-13.7%	-8.4	3.98µM*	-21.3%	-0.7	-9.1%
CCCc1ccc(C(=O)/C=C/N(C)C)cc1	-11.8%	2.0	12.6µM*	3.4%	-1.8	6.5%
CC(=O)N(C)c1ccc(N=Cc2cc3c(cc2[N+](=O)[O-])OCO3)cc1	5.8%[57.1 µM]	10.9	0.0%	9.3%[57.1 µM]	-2.0	-7.6%
COc1ccccc1-c1ccc(Nc2cccc(C(C)=O)c2)nn1	1.0%	1.5	70.5%	12.4%	-0.8	0.0%
O=C(Cc1cccs1)NCc1cccc(CNC(=O)Cc2cccs2)c1	-2.6%	7.0	12.8%	15.9%	1.1	3.1%
C[N+](C)(C)c1ccc(/C=N/Nc2nc(Cl)c(C#N)c(Cl)c2Cl)cc1	-13.1%	21.0	-54.4%	70.8µM*	0.7	6.0%
CCN(CC)c1ccc(/C=C2\CCC(/C=N/NC(=O)c3ccc(=O)n(C)c3)=C2N2CCOCC2)cc1	-8.4%[57.1 µM]	-2.4	-54.5%	-6.2%[57.1 µM]	70.7*	4.6%
COCCCNC(=O)c1sc2nc(C)c(C(=O)Nc3ccc(Cl)cc3)c(-c3ccc(Br)cc3)c2c1N	8.8%	nt	nt	27.5%	nt	-28.8%
COc1cc(/C=C2\C(=O)N(c3ccccc3)N=C2C)ccc1Oc1ccc([N+](=O)[O-])cc1[N+](=O)[O-]	-2.6%	-14.3	46.2%	?	-0.2	10.2%
CCOc1cc(C2Nc3ccccc3C(=O)N2c2ccccc2)c(Br)cc1OCC(=O)O (stereo not given)	139.4%	-8.2	59.8%	?	0.7	4.1%
O=C(Nc1ccc(NC(=O)C2CC2)cn1)c1ccccc1Cl	0.1%	-6.3	12.6µM*	4.7%[57.1 µM]	1.0	3.3%
COc1cc(OC)cc(N2C(=O)N(Cc3ccc(C(C)(C)C)cc3)c3ccccc3S2(=O)=O)c1	8.2%[57.1 µM]	nt	-6.3%	29.3%[57.1 µM]	nt	3.4%
COc1ccccc1CNC(=O)CCCn1c(=O)c2ccccc2n(Cc2ccccc2C#N)c1=O	0.5%	nt	-20.5%	3.0%	nt	10.1%
O=C(NCCNC(=O)c1ccccn1)c1ccc(Cl)cc1	8.2%[57.1 µM]	-2.6	19.2%	23.6%[0.0914 µM]	-1.3	5.7%
COC(=O)CSC1=NS(=O)(=O)c2ccccc21	-1.5%	-2.9	-14.7%	2.24µM*	-4.4	1.2%
SMILES	TrxR1 substrate	Giardia killer	BRCA1 expr up	TrxR1 inh	IL2 activator	mIDH1 inhibitor
O=C(O)/C=C/C(=O)Nc1ccc(N2CCOCC2)nc1N1CCOCC1	-3.6%	7.9	-3.8%	15.8µM*	-0.4	0.0%
Cc1cccc(/C(N)=N/OC(=O)CCc2ccccc2)c1	6.6%	-20.9	12.6µM*	28.8%	0.3	3.8%
Cc1ccc(Nc2nc(COC(=O)C3CC3)cs2)cc1	7.8%[57.1 µM]	4.2	10µM*	10.0%[57.1 µM]	0.5	4.5%
CC(Oc1ccccc1)C(=O)Nc1nnc(S(=O)(=O)N2CCCCC2)s1 (stereo not given)	-8.8%	-83.5*	6.2%	-12.8%	-2.2	-7.9%
O=S(=O)(c1ccc(Br)cc1)N1CCOCC1	-5.6%	7.3	9.4%	-1.7%	nt	nt
Cc1ccc(-c2nc3ccccc3[nH]2)cn1	17.0%	-20.0	7.94µM*	20.3%	-0.1	2.9%
Cc1c(C(=O)NCC(c2ccc(Cl)cc2)N2CCOCC2)oc2ccccc12 (stereo not given)	-2.3%	nt	nt	18.5%	nt	-4.5%
Nc1cc(C(=O)OCC(=O)N2CCOCC2)ccc1Cl	17.8%	23.6	70.4%	19.9%	0.2	-9.6%
COCCn1c(SCC(=O)c2ccc(Cl)cc2)nnc1C(C)C	8.0%	-2.7	0.0%	6.31µM*	-2.1	-3.5%
Cc1cc(C)c(NC(=O)c2nc3ccccc3nc2N2CCCCC2)c(C)c1	4.1%[57.1 µM]	nt	nt	11.4%[57.1 µM]	nt	14.7%
Cc1ccc(OCCOc2ccc(Br)cc2)c([N+](=O)[O-])n1	-11.6%	-11.9	3.16µM*	-4.7%	-1.4	9.4%
COc1ccc(/C=C/C(=O)c2ccc([N+](=O)[O-])o2)cc1OC	-15.0%	-3.2	-75.2%	14.1µM*	1.0	?
C=C(C)CSc1nncn1/N=C/c1ccc(OC)cc1	-2.7%	16.8	7.94µM*	-1.3%	4.4	1.6%
COc1ccc(CCNC(C)=O)cc1	-0.4%	1.5	1.6%	-0.5%	-0.3	1.6%
CC(C)(C)n1ncc2c(=O)n(Cc3ccc(Cl)c(OC(F)(F)F)c3)cnc21	-4.4%	nt	nt	11.1%[57.1 µM]	nt	nt
N#CCC(=O)N/N=C\c1ccccc1OC/C=C/c1ccccc1	-3.9%	-2.5	2.51µM*	-8.2%	-1.0	11.6%
CCCCOc1ccc(C(=O)Nc2cccc(C)n2)cc1	-5.9%	-3.8	2.82µM*	-11.2%	-0.4	5.8%
CC(=O)c1cccc(NC(=O)Cn2ccn3nc(-c4ccccc4)cc3c2=O)c1	-1.9%[57.1 µM]	nt	nt	12.1%[57.1 µM]	nt	nt
